Among the test systems are DU-145 prostate; K-562 leukemia; MALME-3M melanoma; MDA-MB-231 breast; RXF 393 renal; SF-268 CNS; SF-295 CNS; SF-539 CNS; UACC-257 melanoma; M14 melanoma.
Common to all, as to assay: NCI-60 one-dose screen, 48 h (100 = growth as untreated, 0 = no growth, -100 = all killed)
Conditions in all cases: 10 µM unless noted

13 molecules from PubChem BioAssay (NCI) can be followed below.

About 83,000 compounds went through this panel and 20% of them were active in at least one assay; those are over-represented in the sample as a whole.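 Growth was measured after 48 h exposure to one concentration of compound in 96-well plates. Values under 10 count as active.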 A number with no mark means an inactive call. Activity calls are given as the source filed them.

As to `COc1ccc(C2CC(c3ccc(OC)cc3O)=NN2c2ccc(S(N)(=O)=O)cc2)cc1` (stereo not given), the growth was 61.9% in the experiment with DU-145 prostate; 10.8% in the experiment with K-562 leukemia; 121% with MALME-3M melanoma; 61.1% in the experiment on MDA-MB-231 breast; 67.5% in the experiment on RXF 393 renal; 50.5% with SF-268 CNS. The growth in the experiment with SF-295 CNS is -7.99% (active); in the experiment on SF-539 CNS, 69.8%; in the experiment with UACC-257 melanoma it was 56.6%; in the experiment on M14 melanoma it was 34.1%.

As to `COC(=O)CCc1n(Cc2ccc3ccccc3c2)c2ccccc2[n+]1Cc1ccc2ccccc2c1`, the growth in the experiment with DU-145 prostate is 28%; in the experiment with K-562 leukemia, 9.25% (active); in the experiment with MALME-3M melanoma, -34.5% (active); with MDA-MB-231 breast, -39.4% (active); in the experiment with RXF 393 renal it was 23.7%; in the experiment with SF-268 CNS, 12.1%. In addition, the growth in the experiment with SF-295 CNS was 13.1%; in the experiment on SF-539 CNS, 16.3%; with UACC-257 melanoma it was -28.2% (active); in the experiment with M14 melanoma it was -25.5% (active).

Turning to `Nc1c(C(=O)Nc2ccccn2)sc2nc3c(cc12)CCCCCC3`, the growth with DU-145 prostate is 11.4%; with K-562 leukemia it was 7.85% (active); in the experiment on MALME-3M melanoma, 20.7%; in the experiment on MDA-MB-231 breast it was 49.4%; in the experiment with RXF 393 renal, -8.82% (active); in the experiment on SF-268 CNS it was 35.6%. Also, the growth with SF-295 CNS was 0.944% (active); with SF-539 CNS, 6.92% (active); with UACC-257 melanoma, 49.5%; in the experiment on M14 melanoma, 7.38% (active).

As for `C=C1C(=O)O[C@H]2[C@H]1CC/C(COC(=O)NCC(=O)Nc1ccc(OC)c(C(N)=O)c1O)=C\CC[C@@]1(C)O[C@@H]21`, the growth in the experiment on DU-145 prostate was 66.4%; in the experiment with K-562 leukemia it was 8.95% (active); in the experiment on MALME-3M melanoma, 59.7%; with MDA-MB-231 breast it was 68.2%; in the experiment on RXF 393 renal, 16.5%; in the experiment on SF-268 CNS, 70.8%. Further, the growth in the experiment on SF-295 CNS is 101%; in the experiment with SF-539 CNS it was 7.54% (active); in the experiment with UACC-257 melanoma, 53.3%; in the experiment with M14 melanoma, 62.9%.

In the case of `N#Cc1ccc(N2Cc3cc(Cl)ccc3OC3=C2C(=O)N(Cc2ccccc2)C3=O)cc1`, the growth in the experiment with DU-145 prostate was -75.7% (active); in the experiment on K-562 leukemia, -22.3% (active); in the experiment with MALME-3M melanoma, -64.4% (active); in the experiment on MDA-MB-231 breast, -15.9% (active); with RXF 393 renal, -79.8% (active); in the experiment on SF-268 CNS it was -43.3% (active). Also, the growth in the experiment on SF-295 CNS is 69.4%; with SF-539 CNS, -60.3% (active); with UACC-257 melanoma, -56.1% (active); in the experiment on M14 melanoma, -35.7% (active).

For `Cc1ccc(C(=O)O)o1`, the growth was 107% in the experiment with DU-145 prostate; 103% in the experiment on K-562 leukemia; 104% in the experiment on MALME-3M melanoma; 111% in the experiment on MDA-MB-231 breast; 118% in the experiment with RXF 393 renal; 98.1% with SF-268 CNS. In addition, the growth with SF-295 CNS was 99.8%; in the experiment on SF-539 CNS, 99.5%; in the experiment on UACC-257 melanoma, 103%; in the experiment with M14 melanoma it was 101%.

`NS(=O)(=O)c1ccc(-n2ncc(NC(=O)Nc3ccc(S(=O)(=O)Nc4nccs4)cc3)c2-c2ccccc2)cc1`: the growth with DU-145 prostate is 109%; in the experiment on K-562 leukemia, 96.1%; in the experiment on MALME-3M melanoma, 97.2%; in the experiment with MDA-MB-231 breast it was 112%; in the experiment with RXF 393 renal it was 120%; with SF-268 CNS, 101%. Further, the growth is 99.3% in the experiment on SF-295 CNS, 98.2% in the experiment with SF-539 CNS, 104% in the experiment with UACC-257 melanoma and 95.8% in the experiment with M14 melanoma.

Regarding `O=C(Nc1ccc(S(=O)(=O)NC2CCCCCC2)cc1)C(c1ccccc1)S(=O)(=O)c1ccc(F)cc1` (stereo not given), the growth with DU-145 prostate was 9.51% (active); in the experiment with K-562 leukemia, 7.42% (active); in the experiment on MALME-3M melanoma, -4.32% (active); in the experiment with MDA-MB-231 breast, 13.8%; in the experiment with RXF 393 renal it was -33.6% (active); in the experiment on SF-268 CNS it was 24.3%. Further, the growth is -13.8% (active) with SF-295 CNS, 9.02% (active) with SF-539 CNS, -24.6% (active) with UACC-257 melanoma and 2.29% (active) in the experiment on M14 melanoma.

Consider `COc1ccc2[nH]c(-c3ccccc3)c(C=C(C#N)C#N)c2c1`, for which the growth is 35.2% in the experiment on DU-145 prostate; -11.9% (active) with K-562 leukemia; 55.1% in the experiment with MALME-3M melanoma; 57.9% in the experiment with MDA-MB-231 breast; 22.4% in the experiment with RXF 393 renal; 49.1% in the experiment with SF-268 CNS. The growth with SF-295 CNS was -35.2% (active); with SF-539 CNS, 14%; in the experiment with UACC-257 melanoma, 69.8%; with M14 melanoma, 5.54% (active).

`O=C(Nc1cc(Br)ccn1)c1cc2cc(Nc3nc(-c4ccccc4)nc4ccccc34)ccc2oc1=O`: the growth is 111% in the experiment with DU-145 prostate; 88.6% in the experiment with K-562 leukemia; 117% in the experiment with MALME-3M melanoma; 118% in the experiment on MDA-MB-231 breast; 133% with RXF 393 renal; 112% in the experiment on SF-268 CNS. In addition, the growth in the experiment on SF-295 CNS was 108%; with SF-539 CNS it was 105%; with UACC-257 melanoma, 112%; in the experiment with M14 melanoma, 102%.

For the molecule `COc1ccc(NC(=O)c2sc3nc(C)c(C(C)=O)cc3c2N)cc1`, the growth in the experiment on DU-145 prostate was 102%; in the experiment on K-562 leukemia, 86.2%; in the experiment on MALME-3M melanoma it was 115%; in the experiment on MDA-MB-231 breast it was 102%; in the experiment on RXF 393 renal, 105%; in the experiment on SF-268 CNS it was 102%. Also, the growth in the experiment with SF-295 CNS was 97.7%; in the experiment with SF-539 CNS, 87.8%; in the experiment on UACC-257 melanoma, 88.7%; in the experiment on M14 melanoma, 100%.

With `C#C[C@@]1(O)[C@@H](CO)O[C@@H](n2cc(Br)c3c(N)ncnc32)[C@@H]1O`, the growth was 5% (active) in the experiment with DU-145 prostate; 5.03% (active) in the experiment with K-562 leukemia; 5.66% (active) in the experiment on MALME-3M melanoma; 2.76% (active) with MDA-MB-231 breast; -30.9% (active) in the experiment on RXF 393 renal; 13.9% in the experiment on SF-268 CNS. Moreover, the growth was 2.42% (active) with SF-295 CNS, -60.8% (active) in the experiment with SF-539 CNS, 57.5% with UACC-257 melanoma and 0.212% (active) in the experiment on M14 melanoma.

`NC(=O)CN1C(=O)c2ccccc2C1=O`: the growth is 101% in the experiment on DU-145 prostate; 96% with K-562 leukemia; 97.5% in the experiment on MALME-3M melanoma; 101% in the experiment with MDA-MB-231 breast; 114% with RXF 393 renal; 97.3% with SF-268 CNS. The growth was 95.3% in the experiment with SF-295 CNS, 106% in the experiment with SF-539 CNS, 106% with UACC-257 melanoma and 102% in the experiment on M14 melanoma.
